Screening results: PubChem, National Center for Advancing Translational Sciences (NCATS)
JMJD2A Tudor: qHTS Assay for Inhibitors of JMJD2A-Tudor Domain; Lysine-specific demethylase 4A (Homo sapiens), O75164; AlphaScreen JMJD2A-Tudor / H3K4me3 peptide binding; Potency, µM (series often up to 114 µM), without a hit: at the highest dose activity change, negative = inhibition, most hits filed as inhibitors; actives 4.4% (n = 390,000); AID 504339, 2011; further: on the % scale 0 is the no-effect control and ±100 the full control effect; nearly all actives have a fitted effect of over 50% in size
G9a inh: qHTS Assay for Inhibitors of Histone Lysine Methyltransferase G9a. Histone-lysine N-methyltransferase EHMT2 (Homo sapiens), Q96KQ7. G9a H3K9 monomethylation, AlphaScreen, 2 h. Potency, µM (series often up to 102 µM), inactives show top-dose activity, negative = inhibition, actives largely listed as inhibitors. actives 8.8% (n = 350,000). AID 504332, 2011; further: on the % scale 0 is the no-effect control and ±100 the full control effect; nearly all actives have a fitted effect of over 75% in size
Target sequence (Q96KQ7 913-1193 limits assumed): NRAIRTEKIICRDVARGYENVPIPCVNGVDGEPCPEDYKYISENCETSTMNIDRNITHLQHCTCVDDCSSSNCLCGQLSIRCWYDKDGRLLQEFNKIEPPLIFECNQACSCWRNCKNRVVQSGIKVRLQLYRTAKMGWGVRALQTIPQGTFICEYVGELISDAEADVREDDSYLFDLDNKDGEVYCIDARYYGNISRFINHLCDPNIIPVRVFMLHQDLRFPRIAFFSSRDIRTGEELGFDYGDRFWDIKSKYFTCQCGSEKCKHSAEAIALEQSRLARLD
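Compounds were preincubated with 20 nM G9a for 15 min, after which biotinylated H3K9 peptide (500 nM) and SAM (20 uM) started a 2 h room-temperature reaction. Monomethylated product was quantified by antibody-based AlphaScreen chemiluminescence.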
L3MBTL1 inh: qHTS Assay for the Inhibitors of L3MBTL1 | Lethal(3)malignant brain tumor-like protein 1 (Homo sapiens), Q9Y468 | AlphaScreen L3MBTL1–H3K9me1 peptide binding | Potency, µM (series often up to 57.1 µM), for the others: top-dose activity, negative = inhibition, most hits filed as inhibitors | actives 0.66% (n = 230,000) | AID 485360, 2010; further: on the % scale 0 is the no-effect control and ±100 the full control effect; nearly all actives have a fitted effect of over 60% in size
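L3MBTL1 (50 nM) pre-complexed 30 min with biotinylated H3(1-15)K9me1 peptide (75 nM), then compounds added for 30 min at room temperature; AlphaScreen streptavidin donor/nickel chelate acceptor beads (10 ug/mL final) read after 30 min dark incubation.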
HP1b chromo inh: HTS for Inhibitors of HP1-beta Chromodomain Interactions with Methylated Histone Tails. Potency, µM (highest dose often 114 µM), for the others: at the highest dose activity change, negative = inhibition, most hits filed as inhibitors. AlphaScreen HP1-beta / biotin-H3K9me3 peptide binding. actives 0.56% (n = 390,000). Chromobox protein homolog 1 (Homo sapiens), P83916; further: nearly all actives have a fitted effect of over 70% in size
Target sequence (P83916 whole entry, looked up): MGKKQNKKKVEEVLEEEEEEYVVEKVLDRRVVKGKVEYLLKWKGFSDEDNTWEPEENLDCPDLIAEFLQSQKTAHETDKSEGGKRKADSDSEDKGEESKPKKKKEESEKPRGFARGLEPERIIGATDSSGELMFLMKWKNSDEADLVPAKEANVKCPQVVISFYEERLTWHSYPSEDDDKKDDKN
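HP1-beta protein (50 nM final) preincubated 30 min at room temperature with biotinylated H3(1-18)K9me3 peptide (50 nM) in PBS pH 7.4, 0.01% Tween-20, then compound added for 30 min. AlphaScreen streptavidin donor/nickel chelate acceptor beads (10 ug/mL final), 30 min dark, luminescence read.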
BAZ2B inh: qHTS Assay for Inhibitors of BAZ2B; Potency, µM (highest dose often 114 µM), for inactives: at the top dose activity change, negative = inhibition, actives largely listed as inhibitors; AlphaScreen BAZ2B-H3K14Ac peptide displacement; actives 4.4% (n = 360,000); AID 504333, 2011; Bromodomain adjacent to zinc finger domain protein 2B (Homo sapiens), Q9UIF8; further: on the % scale 0 is the no-effect control and ±100 the full control effect; nearly all actives have a fitted effect of over 60% in size
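Inhibition is scored as reduced AlphaScreen emission. The BAZ2B/b-H3(5-23)K14Ac complex (50 nM each) in PBS pH 7.4, 0.01% Tween-20 meets compound (up to 110 uM) for 30 min at RT before bead addition.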
* hit, by the source's call; ? = inconclusive; · = no result given; ! = repeats disagree; [ ] = another dose, or the depositor's remark. Sampled rows, rich in hits. Any-hit rate of the full collection: about 11%. The call rests on the fitted dose curve; in most records, active means well fitted inhibition curve with a large enough effect; inconclusive means small, poorly fitted or top-dose-only effect; inactive means no such curve, though single readings can be large or run the other way. Potency means the concentration at half of the fitted maximal effect.

SMILES	JMJD2A Tudor	G9a inh	L3MBTL1 inh	HP1b chromo inh	BAZ2B inh
Cc1cccc(OCC(=O)Nc2ccc(S(=O)(=O)Nc3ccccn3)cc2)c1	-17%	-26%	-8%	32%	-21%
Cc1cc(C)c(Cn2c(=O)n(CCCCCC(=O)NCc3ccc4c(c3)OCO4)c(=O)c3sccc32)c(C)c1	2%	-1%[59 µM]	·	20%	2%
CC(=O)N/C(=N\c1nc(C)cc(C)n1)Nc1ccc2ccccc2c1	-3%	79µM*	-1%	44%	-22%
COc1ccc(C2/C(=C(\O)c3ccc4c(c3)OCCO4)C(=O)C(=O)N2c2nc(C)c(C(C)=O)s2)cc1 (stereo unspecified)	-28%	45µM*	·	7%	?
CCOc1ccc(-n2c(C)cc(/C=C3/C(=N)N4C(=NC3=O)SN=C4S(C)(=O)=O)c2C)cc1	?	28µM*	·	10%	56µM*
COc1ccc(-c2cc(C(=O)NCCc3ccc(OC)c(OC)c3)c3ccccc3n2)cc1	-13%	4%[59 µM]	·	19%	-2%
Cc1cccc(-n2ncc(C(=O)NCc3ccccn3)c2C2CCN(C(=O)OC(C)(C)C)CC2)c1	-15%	25%[59 µM]	·	46%	4%[57.1 µM]
O=C1c2cccc3cccc(c23)C(=O)N1CCCc1n[nH]c(=S)n1-c1ccccc1	13µM*	4µM*	6%	13%	-5%
CCOC(=O)c1c(/C=N/Nc2ccccc2)c2sc(C)cc2n1C	·	?	-9%	·	?
Fc1ccc(/C=N/Nc2nn[nH]n2)cc1	-18%	3%	9%	50%	?
CCN(CC)c1ccc(CN(C(=O)c2ccco2)C2CCS(=O)(=O)C2)cc1 (stereo unspecified)	-35%	45µM*	-16%	4%	-36%
Cc1[nH]c2ccc(C(=O)NCCCN3CCCCC3)cc2c1C	-1%	4%	·	57%	?
O=S(=O)(Nc1cccc(-c2ccc(N3CCOCC3)nn2)c1)c1cc(Cl)ccc1Cl	-18%	?	4%	15%	-1%
CCOc1ccc(NC(=O)N(CCN2CCOCC2)Cc2ccc3c(c2)CCCN3CC)cc1	56µM*	13%[0.501 µM]	-22%	?	45µM*
C=CCn1c(Sc2ncc([N+](=O)[O-])s2)n[nH]c1=O	-24%	11µM*	2%	-9%	-18%
CCOC(=O)c1c(/N=C/c2ccc(OC)cc2O)sc2c1CCN(C)C2	45µM*	·	25µM*	?	40µM*
CCOC(=O)/C(=N\Nc1ccccc1)S(=O)(=O)c1ccccc1	?	?	·	-7%	-7%
Cc1ccc(C(=O)NCC(=O)OCC(=O)c2ccc3ccccc3c2)cc1	-5%[57.1 µM]	·	·	11%[57 µM]	·
N#CCC(=O)c1ccccc1Oc1ccc(Cl)cc1	-16%	1%	-12%	47%	?
CCOC(=O)NNc1ccc2nonc2c1[N+](=O)[O-]	56µM*	·	32µM*	?	40µM*
COC(=O)C1=C(C(=O)OC)C2(OC1c1cccc(F)c1)C(=O)c1ccccc1C2=O (stereo unspecified)	0%	25µM*	·	24%	0%
O=C(C1CCCCC1)N(CCN1CCN(c2ccccc2CO)CC1)c1ccccn1	·	13%[59 µM]	·	·	·
Cc1ccc(-n2c(N)c(C(=O)N3CCCCC3)sc2=S)cc1	?	8.9µM*	·	16µM*	?
CC(Oc1ccccc1)C(=O)Nc1nc(-c2ccncc2)cs1 (stereo unspecified)	-10%	-9%[12.7 µM]	0%	31%	3%
CCC(=O)N(CC)C1=C(O)c2ccccc2C(=O)C1=O	5.6µM*	1µM*	-11%	?	45µM*
SMILES	JMJD2A Tudor	G9a inh	L3MBTL1 inh	HP1b chromo inh	BAZ2B inh
Cc1ccccc1/C=C1\SC(=S)N(/N=C/c2cc([N+](=O)[O-])ccc2O)C1=O	?	45µM*	·	-22%	22µM*
COc1ccccc1N1Cc2ccccc2C1	50µM*	10µM*	-13%	1%	56µM*
COc1ccc(OC)c(NC(=O)c2c(NCc3ccc(C)o3)sc3c2CCC(C)C3)c1 (stereo unspecified)	32µM*	11µM*	·	?	?
CCc1ccc2oc(-c3cccc(NC(=O)c4cc5ccccc5o4)c3)nc2c1	-8%	7%[59 µM]	·	21%	-3%
CCOC(=O)/C(=C/C=C1\Sc2cc(C)c(C)cc2N1CC)C(C)=O	-21%	-20%	-5%	16%	40µM*
CCOc1ccc(NC(=O)Nc2cccn(Cc3ccccc3)c2=O)cc1	?	·	-15%	-16%	40µM*
COc1ccc(C2C(C(C)=O)=C(C)N=c3s/c(=C\c4ccco4)c(=O)n32)c(OC)c1 (stereo unspecified)	32µM*	11µM*	?	?	·
CCCc1cc(=O)n2c(C(=O)Nc3ccc(OCC)cc3)c(C(=O)Nc3ccc(C)cc3)sc2n1	-5%	?	·	3%	-1%
CCn1c(=O)cc(C(=O)OC)sc1=Nc1ccc(F)c(F)c1	?	?	·	1%	-37%
Cc1ccc(C)c(Oc2cc(NN3CCCCC3)c([N+](=O)[O-])cc2[N+](=O)[O-])c1	?	7.9µM*	3%	-12%	?
CC(=O)c1ccc(C(=O)N(Cc2cccnc2)c2nc3c(C)c(C)ccc3s2)cc1	-26%	-45%[59 µM]	·	16%	-31%
COc1cc(N2C(=O)C=CC2=O)c(OC)cc1Cl	10µM*	2.5µM*	4%	10µM*	-15%
Cc1ccn2c(Nc3ccccc3C)c(-c3ccc(N4CCOCC4)cc3)nc2c1	45µM*	10µM*	·	-8%	?
Cn1c(=O)c2[nH]c(-c3ccccc3Cl)c(O)c2n(C)c1=O	7%	45µM*	-6%	49%	-26%
O=C(O)c1cccc(-n2c(O)c(C=C3N=c4ccccc4=N3)sc2=S)c1	?	50µM*	-25%	-16%	-37%
CCN(CC)S(=O)(=O)c1ccc(N2CCCCC2)c(NC(=O)C2=COCCO2)c1	-21%	-30%	-9%	2%	7%
COCCCNC(=O)C1CCN(c2nc3ccc(Cl)cc3[nH]2)CC1	-5%	7%[59 µM]	·	68%[57 µM]	34%
COc1ccc(/C=C/C(=O)NC(CCSC)C(=O)O)cc1 (stereo unspecified)	15%	-9%	·	8%	-7%
Cc1[nH]c(=S)c(C#N)c(C)c1Cc1ccccc1	?	?	-3%	13%	-11%
Cc1ccc(-c2c3c(=O)n(C)c(=O)n(C)c3cn2Cc2ccccc2)cc1	?	11µM*	·	8%	?
C/C(N)=C(/C#N)C(=O)CSc1nc2ccccc2[nH]1	79µM*	?	·	?	?
CCCc1cc(=O)[nH]c(SCC(=O)N2CCN(c3ccccc3)CC2)n1	-7%	3%[59 µM]	·	28%	-19%
CCNc1ccc(S(=O)(=O)N(C)C)cc1[N+](=O)[O-]	32µM*	·	3%	-6%	?
